Shown is part of a subset that was picked to be rich in hits.
Pf Dd2 inh – inhibitors of Plasmodium falciparum Dd2 growth; P. falciparum Dd2 growth, SYBR Green, 72 h; Potency, µM (top dose mostly 28.9 µM), without a hit: at the top dose activity, negative = inhibition, most hits filed as inhibitors; 120,000 tested, 4.3% active; AID 1347417; active = well fitted inhibition curve with a large enough effect;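 note: plate controls were DMSO vehicle for no effect and reference drug for full effect; nearly all actives have a fitted effect of over 65% in size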
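Infected erythrocytes (Dd2, 0.3% parasitemia, 2.5% hematocrit final) are added to compound in RPMI-1640/Albumax II medium, grown 72 h at 37C in low oxygen, then lysed with saponin/Triton-X containing SYBR Green and read by fluorescence.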
* hit, by the source's call; i = inactive; [ ] = remark or other dose. Potency is the fitted concentration of half-maximal effect.

SMILES | Pf Dd2 inh
Cc1nc(CCn2ccnc2C)n(-c2ccc(S(N)(=O)=O)cc2)n1 | -4.6%
COc1ccc(-c2nc(C(C)C)nc3c2CCN(C(=O)N(C)C)CC3)cc1 | -22.8%
CC(=O)NCCNC(=O)C[C@@H]1CCNC[C@@H]1Cc1cc(-c2ccccc2)on1 | 14.7%[44.1 µM]
COc1cccc(N2CCN(C(=O)c3cnn(C(C)(C)C)c3C3CCN(C(=O)OC(C)(C)C)CC3)CC2)c1 | 12.6µM*
COCCCNC(=O)CCCN1C(=O)COc2ccc(C(=O)COc3cccc(C)c3C)cc21 | -0.9%
CCC(=O)N1CCc2cc(Br)cc(S(=O)(=O)N3CCN(c4ccccc4)CC3)c21 | -3.4%
COc1cccc(NC(=O)C2CCCN(S(=O)(=O)c3c(C)nn(C)c3C)C2)c1 (stereo not drawn) | -5.1%
C[C@@H]1C(=O)O[C@H]2[C@H]1CC[C@@]1(C)Cc3sc(NC(=O)c4c(Cl)cccc4Cl)nc3[C@@H](C)[C@H]21 | i
CCCNC(=O)N1CC(Oc2ccccc2-c2nc(CCOC)no2)C1 | -16.2%
COc1ccccc1Nc1c2c(nc3ccc(NC(=O)c4ccc(N(C)C)cc4)cc13)CCCC2 | 5.62µM*
O=C(c1ccc(F)cc1)N1CCCC2(CN[S+](=O)([O-])c3ccccc3N2)C1 (stereo not drawn) | 8.8%
Nc1ncccc1CN1CC[C@@H]2OCC(=O)N(Cc3ccc(O)cc3)[C@H]2CC1 | i
COc1ccc(CNC(=O)N2CCC(c3noc(-c4cccnc4)n3)C2)cc1 (stereo not drawn) | i[5.79 µM]
Cc1ccc(C2Cn3nnc(-c4nc(-c5ccc(F)cc5)no4)c3CO2)c(C)c1 (stereo not drawn) | -20.0%
Cc1noc(C)c1NC(=O)N[C@@H]1C[C@H](Cn2cc(CN3CCS(=O)(=O)CC3)nn2)[C@@H](O)[C@H]1O | 11.9%
CC(C)NC(=O)N[C@H]1C[C@H]2C(=O)NC[C@@H](CCC(=O)N3CCOCC3)N2C1 | -0.1%[44.1 µM]
COc1ccc(-c2nc(C3CC(=O)N(c4ccc(OC)c(OC)c4)C3)no2)cc1F (stereo not drawn) | 49.0%
Cc1ccccc1Nc1cnc2ccc(-c3cccc(CO)c3)nn12 | 2.51µM*
COc1cc(NC(=O)CCN2CCCCO2)ccc1NC(=O)CC(C)C | -5.4%
CCCOc1ccc(C(=O)N(Cc2ccco2)Cc2ccco2)cc1 | 24.2%
COCCN1C(=O)c2ccccc2C(C(=O)Nc2nc(C)c(C)s2)C12CCCC2 (stereo not drawn) | 7.94µM*
O=C1CCN(S(=O)(=O)c2cccs2)CCCC(c2nc(-c3ccccc3)no2)CCN1 (stereo not drawn) | -19.2%
COc1ccccc1C(=O)N1CCC2(CC1)NC(=O)N(c1cccc(F)c1)N2 | i
O=C(CN1CCCc2nc(C3CC3)ncc2C1=O)NCc1cccnc1 | 32.6%
COc1ccc(Cl)cc1NC(=O)c1sc2nc3c(cc2c1N)N1CCC3CC1 | 10.6%
SMILES | Pf Dd2 inh
COc1cccc(C(=O)c2cn(CC(=O)NCCc3ccccc3)c3nc(C)ccc3c2=O)c1 | i
O=C(Cc1ccc(Cl)cc1)N1CCN(c2cc(-c3cccs3)[nH]n2)CC1 | -7.5%
O=C(C1CCC1)N1CCN(c2nnc3ccc(Cl)cn23)CC1 | i
O=C(NCCc1cccs1)C1CN(S(=O)(=O)c2cccnc2)CC12CCCCC2 (stereo not drawn) | -5.0%
COc1ccc2[nH]cc(CCNC(=O)CCC[C@H]3NC[C@@H]4C[C@H]3CN(Cc3ccccc3)C4)c2c1 | 10µM*
CC1=C[C@@H](CN2CCN(c3ncccn3)CC2)[C@H](C(C)C)C[C@H]1Cc1nnc(-c2cncn2C)o1 | -5.8%
CC(C)C[C@@H]1N[C@H](C(=O)NC2CCC2)Cc2cn(Cc3nccn3C)c3cccc1c23 | 10µM*
CCN1CC2(CCN(C(=O)CCn3nnnc3C)CC2)CC1=O | -0.2%
COCCOCC(=O)NCC(=O)N1CCCCCNC(=O)CC1c1ccccc1 (stereo not drawn) | 44.9%
O=C(NCC1CCOCC1)Nc1ccccc1Br | i
CN1CCC(N2CC[C@@H]3[C@H]2C(=O)NC[C@H](CCC(=O)N2CCOCC2)N3C)CC1 | 40.8%[44.1 µM]
CN(C)c1cccc(Oc2nnnn2[C@H]2CO[C@H]3[C@@H]2OC[C@@H]3N)c1 | -11.6%[44.1 µM]
CC(=O)NC[C@@H]1C=C(C)[C@H](Cc2nc3ccccc3n2C)C[C@H]1C(C)C | i
COCCN1C(=O)c2ccccc2C(C(=O)Nc2nc(C(=O)OC)c(C(C)C)s2)C12CCCC2 (stereo not drawn) | 11.2µM*
O=C(NCCn1ccn2nc(-c3ccc(F)cc3)cc2c1=O)c1ccsc1 | i
CN(C)c1cccc(-c2cnc(Nc3cccnc3)c3c2CCO3)c1 | 12.6µM*
CCOc1cc(=O)n2c(c1C(=O)Nc1ccccc1F)CCCC2 | 74.5%
CCOCCCNC(=O)C1Cn2cccc2C(=O)N1 (stereo not drawn) | 20.4%
Cc1ncc2c(c1CNC(=O)c1ccccc1C1CCNC1)CCNC2 (stereo not drawn) | 2.7%
Cc1cc(S(=O)(=O)N(C)CC2CCOC2)ccc1Cl (stereo not drawn) | 61.1%[5.79 µM]
CC(C)(C)c1ccc(NC(=O)O[C@@H]2CO[C@H]3[C@@H]2OC[C@@H]3Nc2nccc(-c3ccccc3)n2)cc1 | 8.0%
CCOC(=O)/C(C#N)=C/c1ccc(-c2ccccc2)o1 | 5.1%
COc1cccc(Cn2cc(C(=O)c3ccc(Cl)cc3)c(=O)c3ccccc32)c1 | 14.1µM*
COc1cccc(C(=O)N2CCC(N3CCCNC3=O)CC2)c1 | 10.6%[44.1 µM]
O=C1NCCCCCCN(C(=O)NC2CCCCC2)[C@H]2CCCC[C@@H]12 | i
SMILES | Pf Dd2 inh
CCOC(=O)C1CCCN(C(=O)c2ccc3c(c2)N(Cc2ccc(Cl)cc2)C(=O)c2ccccc2S3=O)C1 (stereo not drawn) | 11.2µM*
COC(=O)C1=C(C)NC(=O)NC1c1cccs1 (stereo not drawn) | 5.5%
COc1ccc(CN2CC[C@@](C)(O)[C@H](N3CCCC3)C2)cc1 | 21.3%[5.79 µM]
O=C(C[C@H]1NC(=O)c2ccccc2NC1=O)Nc1ccncc1 | -4.0%
CN(C)c1ccc(-c2nc3cnccn3c2Nc2cccc(C(F)(F)F)c2)cc1 | 8.91µM*
O=C(NCc1cccc(Cl)c1)[C@@H]1C[C@H](c2ccc(F)cc2)N([S+](=O)([O-])C2CC2)C1 | i
Cc1cc(C(=O)N2CCc3nnc([C@@H]4C[C@@H](O)CN4C)n3CC2)nn1C | 13.2%
COCCOC1CCN(C(=O)NCc2ccc(C)cc2)CC1 | -2.4%
NC(=O)C1CCN(CC[C@H]2CN(C(=O)c3ccc(C(F)(F)F)cc3)CC[C@H]2CC(=O)O)CC1 | 21.8%
O=[S+]([O-])(c1cccs1)N1CCn2c(nnc2C2CC2)C1 | -20.6%[44.1 µM]
COc1ccccc1C(=O)N1CCN(C(=O)c2nnn3c2COC(c2ccc(Cl)cc2)C3)CC1 (stereo not drawn) | -24.8%
CC(C)(C)c1cc(C(=O)N2CCCC2)nn2cccc12 | 8.7%[44.1 µM]
CN(C)c1ccc(C(=O)N2CCN(C(=O)NC3CCCCC3)[C@H](C(=O)N[C@@H](CC3CCCCC3)C(N)=O)C2)cc1 | i
COc1cccc(CNC[C@H]2O[C@H](Cc3cc(-c4ccccc4)on3)CC[C@@H]2O)c1 | 2.51µM*

From PubChem BioAssay
